# According to PubChem BioAssay (NCI):
# The panel holds about 79,000 compounds, 15% with a hit somewhere; the sample as a whole holds those more often. Values without a mark were called inactive. Calls of active or inactive are those of the source. Rule as the data show it: active = growth inhibition above about 70%; inactive = the rest.
# What was measured:
# [1] = NCI Yeast Anticancer Drug Screen. Data for the rad50 strain (AID 155);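 also: 0% = growth of vehicle-only cultures of the same strain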; conditions: S. cerevisiae rad50 strain growth inhibition; at 50.0 µM; active compounds read high
# Method in brief: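 Growth of the mutant yeast was measured after compound exposure and referenced to vehicle-treated cultures.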
# [2] = NCI Yeast Anticancer Drug Screen. Data for the mec2-1 strain (AID 157); conditions: S. cerevisiae mec2-1 strain, at 50.0 µM, active compounds read high
# Method in brief: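 Mutant yeast (mec2-1) grown with compound; growth inhibition relative to vehicle control reported.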
# [3] = NCI Yeast Anticancer Drug Screen. Data for the sgs1 mgt1 strain (AID 161);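 also: 0% = growth of cultures given vehicle only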; conditions: S. cerevisiae sgs1 mgt1 strain, at 50.0 µM, active compounds read high
# Method in brief: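 Compounds are added to genetically altered yeast, and growth is compared with cultures given vehicle alone to give percent inhibition.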
# [4] = NCI Yeast Anticancer Drug Screen. Data for the cln2 rad14 strain (AID 165);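 also: 0% = growth equal to vehicle treated cultures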; conditions: S. cerevisiae cln2 rad14 strain, at 50.0 µM, active compounds read high
# Method in brief: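 Readout is yeast growth inhibition versus vehicle-treated controls, using a strain with cln2 and rad14 alterations exposed to compound.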
# [5] = NCI Yeast Anticancer Drug Screen. Data for the bub3 strain (AID 167); conditions: S. cerevisiae bub3 mutant strain, at 50.0 µM, active compounds read high
# Method in brief: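 Whole-cell yeast assay. The mutant strain was incubated with compounds, and growth inhibition was determined by comparison with vehicle-treated cells.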
# [6] = NCI Yeast Anticancer Drug Screen. Data for the mlh1 rad18 strain (AID 175); conditions: S. cerevisiae mlh1 rad18 strain growth inhibition; at 50.0 µM; active compounds read high
# Method in brief: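 Genetically defined yeast (DNA repair-deficient) exposed to compounds; growth inhibition determined relative to vehicle.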
SMILES,growth inhibition [1],growth inhibition [2],growth inhibition [3],growth inhibition [4],growth inhibition [5],growth inhibition [6]
O=C1c2cccc3c([N+](=O)[O-])ccc(c23)C(=O)N1CC1CCCO1 (stereo unspecified),71.3% (active),51%,87.1% (active),40.8%,51.8%,73.5% (active)
OCc1c(CO)c2cccn2c2c1cnn2-c1ccccc1,11.3%,1.45%,23.9%,-64.9%,-8.2%,11.2%
CN(C)c1ccc(N=Nc2ccc(S(=O)(=O)O)cc2)cc1.CN(C)c1ccc(N=Nc2ccc(S(=O)(=O)O)cc2)cc1.[NH-]C1CCCCC1[NH-].[Pt+2],24.2%,7.1%,10.3%,-9.15%,15.6%,3.55%
C[N+]1(C)CCCC(c2ccccc2)(c2ccccc2)C(O)C1 (stereo unspecified),10.8%,7.15%,11.2%,23.4%,-2.65%,11.9%
CCOC1(COP(=O)(OCc2ccccc2)OCc2ccccc2)COC(COP(=O)(OCc2ccccc2)OCc2ccccc2)(OCC)CO1 (stereo unspecified),-30.1%,-25.6%,-16.2%,2.2%,-3.75%,-22.8%
O=C(/C=C(\C(=O)c1ccccc1)c1ccccc1)c1ccc(-c2ccccc2)cc1,8.2%,-2.35%,-3.15%,-6.9%,-3.45%,-16.9%
COC(=O)CC(NC(=O)OCc1ccccc1)C(=O)NC(COC(C)=O)C(=O)NCC(=O)OCc1ccccc1 (stereo unspecified),28.4%,10.4%,10.3%,15.6%,3.2%,16.4%
CCOc1ccccc1NC(=O)CC(=O)N1N=C(C)C(N=Nc2ccccc2C(=O)O)C1=O (stereo unspecified),18.1%,3.5%,1.6%,-2.3%,-3.35%,17.6%
O=C(O)CC(SSCc1ccccc1)C(=O)O (stereo unspecified),5.1%,16.6%,-4.15%,-12.2%,12.7%,20.8%
CCOC(=O)c1ccc(NN=NCCF)cc1,15.8%,10%,0.4%,6.4%,-32.5%,-44.1%
C[N+]1(C)N=C([O-])N(CCCCCCN2C(=O)[N+](C)(C)N=C2[O-])C1=O,10.3%,-13.1%,15.1%,9.55%,8.65%,15%
CCCc1cc2c(cc1CSc1ccccc1C(=O)O)OCO2,-13.6%,-8.75%,-1.9%,-84.7%,-7.6%,-12.4%
CC(=O)CC(=O)CCC(=O)O,30.9%,-20.2%,-0.25%,7.1%,13.9%,32.8%
CC1=CC(N)C2CC1C2(C)C (stereo unspecified),-9.3%,-17.1%,-29.1%,-37.6%,-2.2%,-1.65%
O=C(OCc1ccccc1CN1CCCCC1)c1ccc([N+](=O)[O-])cc1Cl,-7.4%,-6.45%,0.85%,-34.9%,-2.6%,-29.7%
Cc1ccnc(C2=C(O)c3ccccc3C2=O)c1,20%,0.1%,-9.75%,1.15%,-2.8%,12.8%
O=C1C=C(Nc2nc(O)cc(=O)[nH]2)c2ccccc2C1=O,0.75%,2.2%,1.15%,-38.5%,-0.4%,13.5%
CCCC(P(=O)(c1ccccc1)c1ccccc1)[P+](CC)(c1ccccc1)c1ccccc1 (stereo unspecified),84.6% (active),78.2% (active),85.9% (active),54.6%,81.7% (active),77.8% (active)

SMILES,growth inhibition [1],growth inhibition [2],growth inhibition [3],growth inhibition [4],growth inhibition [5],growth inhibition [6]
N#Cc1c(-c2ccccc2)nc(-c2ccccc2)sc1=S,12.1%,-0.7%,42%,4.55%,48.1%,73.8% (active)
OCC1C2C=CC(O2)[C@H]1CO (stereo partly specified),1.65%,-3.75%,-11.8%,-27.9%,-24.9%,-6.95%
CCN(CC)CCO/N=C(\c1ccccc1)c1ccccn1,4.6%,-5.95%,16.9%,-78.3%,10.7%,1.2%
CCCC(=O)C(N)Cc1ccccc1 (stereo unspecified),-3.8%,-6.1%,-6%,12.3%,12.2%,-6.3%
Cc1cccc(C)c1NC(=O)N1CCN(C)CC1,1.9%,14.3%,-3.3%,-75.8%,-9.45%,-18.6%
O=C(Nc1ccc(Cl)cc1)Nc1nnc(-c2ccc(F)cc2)o1,5.5%,9.25%,7.75%,-70.3%,-25%,17.4%
CC(C)=C1CCC(CN2CCCC2)C1=O (stereo unspecified),20.1%,13.4%,17.4%,19.2%,6.2%,23.6%
COc1ccc(OC)c(NC(=O)Oc2cc(C)c(Cl)c(C)c2)c1,5.85%,-1.85%,7.1%,8.25%,9.1%,6.35%
NCCS/C=C/C(=O)Oc1ccc(Br)cc1,35.5%,0.85%,12.1%,-1.3%,-9.9%,53.9%
CC(Cl)S(N)(=O)=O (stereo unspecified),-11.7%,-11.7%,-19.2%,-6.45%,7.45%,2.15%
CCN(CC)CCSc1nnc(-c2cc(OC)c(OC)c(OC)c2)o1,32.5%,1.1%,-21.1%,14.8%,4.2%,-9.85%
CC1CC(C)OC(C)(Cc2ccccc2)O1 (stereo unspecified),23.8%,20.4%,25.6%,-19.9%,-2.15%,-13.9%
COC(=O)c1ccccc1NC(=O)Nc1cc(Cl)ccc1OC,85.5% (active),91.2% (active),90.4% (active),80.8% (active),88.2% (active),88.9% (active)
CCc1ccc(-n2c(C)nc3[nH]cc(C)c3c2=N)cc1,-13.6%,-3.35%,-11.9%,-12.3%,-2.65%,-10.4%
O=C(c1nc2cc([N+](=O)[O-])ccc2[nH]c1=O)C(O)c1ccco1 (stereo unspecified),-8.65%,-25.4%,-25.2%,13.9%,-35%,-6.35%
COc1ccc(CCN=C(C)c2cc(Cl)cc(Cl)c2O)cc1OC,31.1%,16.2%,7%,19.3%,-0.4%,13.9%
CN(C)C(=O)Nc1cccc(OS(=O)(=O)N(C)C)c1,5.4%,26.1%,23.2%,-18.6%,22.9%,12.6%
Cc1[nH]c(=O)c2oc3cc4ccccc4cc3c2c1C(=O)O,-14.6%,-29.9%,-24.1%,-44.1%,-30.7%,-19.1%
